# Measurements: PubChem BioAssay (NCATS)
# Records with an inconclusive call do not appear. The source made the active and inactive calls. Calls follow the shape of the dose curve; as a rule, active = well fitted cell-killing curve with a large enough effect; inconclusive = small, poorly fitted or top-dose-only effect, or effect the other way; inactive = no such curve, though single readings can be large or run the other way. Starred links: 1 amine or outer side, 2 acyl side, 3 side chain; linkers in the order of their positions; H or OH if unused. Positions of bridges follow the written chain, without caps; N, C: chain ends. Non-standard residues stand in square brackets, D forms with d. Residues, ends and D or L forms follow the SMILES beside them. Chains are numbered I, II in the order given. *: point of attachment. Actinocin(9to1) = Cc1c2oc3c(C)ccc(C(=O)[*:1])c3nc-2c(C(=O)[*:2])c(N)c1=O; NMeV = CN[CH](C(=O)O)C(C)C; Cbz = O=C(OCc1ccccc1)*; Sar = CNCC(=O)O
# Test: Quantitative High-Throughput drug screen in 47 multiple myeloma cell lines against the NCATS MIPE library collection: UTMC2_PLB cell viability assay (AID 1919868); also: nearly all actives have a fitted effect of over 55% in size
# Details: CellTiter-Glo ATP luminescence, 48 h; viability (% of DMSO control): at 45.8 µM (top of the series)
# From the text: PI: Beverly A. Mock Ph.D.
# Laboratory of Cancer Biology and Genetics,
# Center for Cancer Research, National Cancer Institute,
# National Institute of Health, Bethesda, Maryland
# Drug resistance and disease progression are common in multiple myeloma (MM) patients, underscoring the need for new therapeutic combinations. […] We hypothesized that effective combinations would reduce MYC expression and enhance p16 activity. […] These preclinical data identify potentially useful drug combinations for evaluation in drug-resistant MM and reveal potential mechanisms of combined drug sensitivity.
# Described herein is the primary MIPE qHTS used to cherrypick compounds. Validated compounds were then further tested for potential synergistic activiy.
# [1] Peat TJ, Gaikwad SM, Dubois W, Gyabaah-Kessie N, Zhang S, Gorjifard S, Phyo Z, Andres M, Hughitt VK, Simpson RM, Miller MA, Girvin AT, Taylor A, Williams D, D'Antonio N, Zhang Y, Rajagopalan A, Flietner E, Wilson K, Zhang X, Shinn P, Klumpp-Thomas C, McKnight C, Itkin Z, Chen L, Kazandijian D, Zhang J, Michalowski AM, Simmons JK, Keats J, Thomas CJ, Mock BA. Drug combinations identified by high-throughput screening promote cell cycle transition and upregulate Smad pathways in myeloma. Cancer Lett. 2023 Aug 1;568:216284. doi: 10.1016/j.canlet.2023.216284. Epub 2023 Jun 24. PMID: 37356470; PMCID: PMC10408729.
# SEQUENCE No. (e.g., 1, 2, 3, etc.); […] (e.g., Cells, Incubation, Reagent, etc.); VALUE and DESCRIPTION.
# 1; Cells; 5 uL; white, solid bottom 1536-well Greiner assay plate.
# 2; Compounds; 23 nL; Kalypsis pin tool (Wako USA) equipped with a 1536-well pin head to transfer to the assay plates.
# 3; Incubation; 48 hours; 37C incubation.
# 4; Reagent;5uL; CellTiter Glo (Promega).
# 5; Detector; 425V; Luminescence; Viewlux PerkinElmer.
# NOTES (numbers refer to Sequence numbers above)
# 1. The cell-based screening methods employed in this study were like those previously published. Briefly, the corresponding myeloma cell lines were screened in 1,536-well plates with 500 cells, 5-uL per well for inhibition of cell viability (assessed by measuring ATP levels with CellTiterGlo).
# 2. NCATS MIPE 4.0 library of approved and investigational drugs were added using the Kalypsis pin tool. Wells treated with DMSO only for 100% viability and media only for 0% viability were used as controls.
# 3. The assay plates were covered and incubated for 48 hours in a 37C, 5% CO2 incubator with controlled humidity.
# 4. After 48 hours, CellTilter-GloTM luminescent substrate mix (Promega) reagent was added to the assay plate and plates we incubated for 5 min at room temperature.
# 5. Signal was measured as median relative luminescence units on a ViewLux (PerkinElmer) multiplate reader.
# [1] Heske CM, Davis MI, Baumgart JT, Wilson K, Gormally MV, Chen L, Zhang X, Ceribelli M, Duveau DY, Guha R, Ferrer M, Arnaldez FI, Ji J, Tran HL, Zhang Y, Mendoza A, Helman LJ, Thomas CJ. Matrix Screen Identifies Synergistic Combination of PARP Inhibitors and Nicotinamide Phosphoribosyltransferase (NAMPT) Inhibitors in Ewing Sarcoma. Clin Cancer Res. 2017 Dec 1;23(23):7301-7311. doi: 10.1158/1078-0432.CCR-17-1121. Epub 2017 Sep 12. PMID: 28899971; PMCID: PMC6636827.
# Potency is read from the fitted curve at half-maximal effect.
Compound,Potency,viability (% of DMSO control)
COc1cc(O)c2c(c1)C1OC1C[C@H](O)[C@H](O)C(=O)C=CC[C@H](C)OC2=O (stereo not given in full),10500 nM (active),–
C=C(C)[C@@H]1CC[C@]2(C)CC[C@]3(C)[C@H](CC[C@@H]4[C@@]5(C)CC[C@H](O)C(C)(C)[C@H]5CC[C@]43C)[C@@H]12,–,135% (inactive)
CCC(C=C[C@@H]1OC(=O)C=C[C@H]1C)=C[C@H](C)CC=CC(C)=C[C@@H](C)C(=O)[C@@H](C)[C@H](O)[C@@H](C)CC(C)=CC(=O)O,17.5 nM (active),–
N#Cc1c(NC(=O)c2cccc3ccccc23)sc2c1CCCC2,418 nM (active),–
"Cc1c2oc3c(C)ccc(C(=O)NC4C(=O)NC(C(C)C)C(=O)N5CCCC5C(=O)N(C)CC(=O)N(C)C(C(C)C)C(=O)OC4C)c3nc-2c(C(=O)NC2C(=O)NC(C(C)C)C(=O)N3CCCC3C(=O)N(C)CC(=O)N(C)C(C(C)C)C(=O)OC2C)c(N)c1=O (stereo not given) (I: TVP[Sar][NMeV] / II: TVP[Sar][NMeV]; ester I:1-I:C, II:1-II:C; linker I:N-II:N via Actinocin(9to1); configuration not given here)",–,1.86% (inactive)
COc1cccc2c1C(=O)c1c(O)c3c(c(O)c1C2=O)C[C@@](O)(C(C)=O)C[C@H]3O[C@H]1C[C@H](N)[C@H](O)[C@H](C)O1,11.8 nM (active),–
Cn1cnc(=N)c2[nH]cnc21,93.5 nM (active),–
O=C(Nc1nnc(-c2ccco2)o1)c1cc(-c2ccccc2)nc2ccccc12,14800 nM (active),–
O=c1[nH]c(=O)n([C@H]2C[C@@H](O)[C@@H](CO)O2)cc1F,10500 nM (active),–
CC(O)(C#Cc1ccc2c(c1)N(c1nc(N)ncc1Cl)CC2)c1nccs1 (stereo not given),4180 nM (active),–
COc1cc(OC)c(C=CS(=O)(=O)Cc2ccc(OC)c(NCC(=O)O)c2)c(OC)c1,166 nM (active),–
CCOc1cc2c(c(F)c1OCC)C(=N)N(CC(=O)c1cc(N3CCOCC3)c(OC)c(C(C)(C)C)c1)C2,7430 nM (active),–
N#CNC(=NCCCCCCOc1ccc(Cl)cc1)Nc1ccncc1,–,7.81% (inactive)
CN1C(C(=O)Nc2ccccn2)=C(O)c2sc(Cl)cc2S1(=O)=O,4690 nM (active),–
NC(=O)c1ncn([C@@H]2O[C@H](CO)[C@@H](O)[C@@H]2O)c1O,–,183% (inactive)
CCOC(=O)C1=C(C)NC(=S)NC1c1cccc(O)c1 (stereo not given),37.2 nM (active),–
O=C(Nc1cc2cc[nH]c2cn1)c1ccccc1,13200 nM (active),–
CCN(CC)CCCCNc1ncc2c(n1)N(C)C(=O)N(c1c(Cl)c(OC)cc(OC)c1Cl)C2,–,99.3% (inactive)
C=C1C[C@@]2(O)O[C@@]3(C[C@H]2C(C)C)[C@H](C)CC[C@H]13,–,154% (inactive)
c1ccc(CNc2nc(NCc3ccccc3)c3ccccc3n2)cc1,10500 nM (active),–

Compound,Potency,viability (% of DMSO control)
Cn1cc(CNCC2CCN(c3ncc(C(=O)NO)cn3)CC2)c2ccccc21,18.7 nM (active),–
C[C@@]12C(=O)OC(=O)[C@@]1(C)C1CCC2O1,46.9 nM (active),–
Nc1cccc2c1C(=O)N(C1CCC(=O)NC1=O)C2=O (stereo not given),–,186% (inactive)
CC[C@H]1OC(=O)[C@H](C)[C@@H](O[C@H]2C[C@@](C)(OC)[C@@H](O)[C@H](C)O2)[C@H](C)[C@@H](O[C@@H]2O[C@H](C)C[C@H](N(C)C)[C@@H]2O)[C@](C)(OC)C[C@@H](C)C(=O)[C@H](C)[C@@H](O)[C@]1(C)O,–,120% (inactive)
O=C(Nc1cccc(Nc2ncc(Br)c(NCCc3cnc[nH]3)n2)c1)N1CCCC1,662 nM (active),–
O=C(C[C@@H]1CC=CCCC(=O)O[C@H](c2ccccc2)CNC1=O)NCc1ccc(Cl)cc1,–,133% (inactive)
Cc1cn([C@@H]2O[C@H](CO)[C@@H](O)[C@H]2F)c(=O)[nH]c1=O,–,107% (inactive)
CC(=O)SCC(Cc1ccccc1)C(=O)NCC(=O)OCc1ccccc1 (stereo not given),1320 nM (active),–
COc1cc(OC)cc(-c2ccc3ncc4ccc(=O)n(-c5ccc(N6CCNCC6)c(C(F)(F)F)c5)c4c3c2)c1,2960 nM (active),–
COC(=O)C=CC(=O)OC,2350 nM (active),–
COc1cc([C@@H]2c3cc4c(cc3[C@@H](O[C@@H]3O[C@@H]5CO[C@@H](c6cccs6)O[C@@H]5[C@H](O)[C@@H]3O)[C@H]3COC(=O)[C@H]23)OCO4)cc(OC)c1O,52.6 nM (active),–
Cc1cnn(C)c1C(=O)Nc1cc(Nc2ccc3c(C=Cc4ccccn4)n[nH]c3c2)ccc1F,10500 nM (active),–
NC1=N[C@H]2[C@H](CS[C@H]2CCCCC(=O)O)N1,–,172% [at 23.2 µM] (inactive)
COc1cc(C)c(Sc2cnc(NC(=O)c3ccc(CNC(C)C(C)(C)C)cc3)s2)cc1C(=O)N1CCN(C(C)=O)CC1 (stereo not given),3320 nM (active),–
C[C@H]1O[C@H](O[C@H]2[C@H](O)[C@@H](O)[C@@H](O[C@H]3[C@H](O)[C@@H](O)C(O)O[C@H]3CO)O[C@H]2CO)[C@H](O)[C@@H](O)[C@H]1N[C@H]1C=C(CO)[C@@H](O)[C@H](O)[C@@H]1O (stereo not given in full),–,192% (inactive)
CCOC(=O)[C@@H](N)Cc1ccc(-c2cc(O[C@H](c3ccc(Cl)cc3-n3ccc(C)n3)C(F)(F)F)nc(N)n2)cc1,20900 nM (active),–
O=C(O)C=Cc1ccc(Cn2ccnc2)cc1,–,151% (inactive)
CN[C@@H]1C[C@H]2O[C@@](C)([C@H]1OC)n1c3ccccc3c3c4c(c5c6ccccc6n2c5c31)C(=O)N[C@H]4O,148 nM (active),–
COc1cc(C=CC(=O)CC(=O)C=Cc2ccc(O)c(OC)c2)ccc1O,21500 nM (active),–
CC(C)C[C@@H](C=O)NC(=O)[C@H](CC(C)C)NC(=O)[C@H](CC(C)C)NC(=O)OCc1ccccc1 (Cbz-Leu-Leu-Leu-aldehyde),1180 nM (active),–
